What all share (assay): NCI-60 one-dose screen, 48 h (100 = growth as untreated, 0 = no growth, -100 = all killed)
Common to all, as to details: 10 µM unless noted

Test [1] relates to SK-MEL-2 melanoma.
The test system of test [2] is EKVX NSCLC.
For test [3], the system named is SN12C renal.
In test [4] the test system is TK-10 renal.
Test [5] concerns ACHN renal.
For test [6], the system named is CAKI-1 renal.
The test system of test [7] is A498 renal.
Test [8] deals with MOLT-4 leukemia.
Test [9] has as its system SR leukemia.
The test system of test [10] is RPMI-8226 leukemia.
The test system of test [11] is OVCAR-8 ovarian.
The subject of test [12] is OVCAR-5 ovarian.
The subject of test [13] is OVCAR-4 ovarian.
Test [14] relates to SK-OV-3 ovarian.
Test [15] deals with IGROV1 ovarian.
Test [16] concerns OVCAR-3 ovarian.
Test [17] has as its system HS 578T breast.
The test system of test [18] is NCI/ADR-RES ovarian.
In test [19] the test system is CCRF-CEM leukemia.
The subject of test [20] is UO-31 renal.

About 83,000 compounds went through this panel and 20% of them were active in at least one assay; those are over-represented in the sample as a whole.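 Single-concentration screen, 48 h exposure, 96-well plates. Endpoint: percent growth. Below 10 = active.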 Unmarked numbers belong to inactive results. Activity calls are given as the source filed them.

Consider `CCOC(=O)c1cc(N)nc2ccccc12`, for which the growth is 99.9% in test [1]; 108% in test [2]; 109% in test [3]; 106% in test [4]; 105% in [5]; 102% in [6]. The growth in [7] is 95%; in test [8] it was 100%; in [9] it was 102%; in [10], 106%; in test [11], 108%; in test [12], 109%. The growth in [13] was 109%; in test [14], 101%; in [15], 120%; in test [16], 109%; in [17] it was 82.7%; in test [18] it was 104%.
With `COc1cc2ncnc(Nc3ccc(S(=O)(=O)Nc4cc(C)on4)cc3)c2cc1OCCCN1CCN(c2ccc([N+](=O)[O-])cc2)CC1`, the growth in test [1] is 109%; in test [2], 116%; in test [3], 102%; in [4], 103%; in test [5], 109%; in test [6], 92.8%. Besides, the growth was 110% in [7]; 99.1% in [19]; 111% in test [8]; 114% in test [9]; 109% in [10]; 104% in test [11]. For the same compound, the growth was 106% in [12]; 111% in [13]; 99% in test [14]; 108% in test [15]; 103% in test [16]; 101% in [17]. In [18], the growth is 106%.
Turning to `CCOCCNc1ccc(S(=O)(=O)c2ccc(N)cc2)cc1N`, the growth in test [1] is 111%; in test [2] it was 86.6%; in test [3], 110%; in test [4], 111%; in test [5], 106%; in [6] it was 86.7%. Moreover, the growth in test [7] is 83.2%; in test [19], 96%; in [8], 107%; in test [9], 115%; in test [10] it was 92.9%; in [11] it was 98.7%. Further, the growth was 103% in test [12]; 100% in test [13]; 105% in [14]; 114% in [15]; 100% in test [16]; 99% in test [17]. Also, the growth in test [18] is 100%.
As for `CC(=O)Oc1c(Cl)c(Cl)c(Cl)c(Cl)c1Cl`, the growth was 90.1% in test [1]; 87.6% in test [2]; 94.1% in [3]; 101% in test [4]; 95.8% in test [5]; 89.2% in test [6]. Besides, the growth in test [7] is 86.1%; in test [19], 83.2%; in [8], 85.6%; in test [9] it was 106%; in test [10] it was 73.4%; in test [11] it was 92.6%. For the same compound, the growth in [12] is 100%; in [13] it was 90.3%; in [14] it was 91.4%; in test [15], 92%; in test [16], 107%; in test [17] it was 106%. In addition, the growth in [18] is 93.4%.
Take `CCCCCCCCCCCC1=NC(C)(C)CN1CCO`: the growth in test [1] was 87.8%; in test [2], 68.7%; in test [3] it was 72.6%; in test [20], 68.3%; in test [4], 92.6%; in [5] it was 78.2%. The growth in [6] is 75%; in test [19], 23.5%; in [11], 78.1%; in test [12], 92%; in [13] it was 72.6%; in [14] it was 97%. Also, the growth in test [15] is 38.5%; in test [16] it was 81%; in test [17] it was 59.3%; in test [18], 90.3%.
Regarding `CCN1C(=O)N(CC)C2C1NC(=O)N2/N=C/C=C/c1ccccc1` (configuration not stated), the growth was 34.3% in [1]; 53.8% in test [2]; 61.3% in [3]; 57.6% in test [20]; 69.3% in test [4]; 48.1% in test [5]. Moreover, the growth in test [6] was 47.2%; in test [19], 19.1%; in [8], 43.7%; in test [9], 20.3%; in test [11], 60.5%; in test [12], 80.1%. Further, the growth is 64.4% in [13]; 36.7% in [14]; 53.2% in [15]; 7.58% (active) in [16]; 34.8% in test [17]; 38.7% in test [18].
Turning to `CC1=CCC2C1CC=C(C)C(CC[C@H]1[C@@](C)(O)CCC3OC(C)(C)[C@H](OC(=O)c4ccccc4)CC[C@@]31C)C2(C)C` (some centres not stated), the growth is 81.3% in test [1]; 69.6% in test [2]; 80.6% in [3]; 97.5% in test [4]; 94.1% in [5]; 67.7% in [6]. Further, the growth in [7] is 110%; in test [19] it was 99.6%; in [11], 87.4%; in test [13] it was 71.5%; in test [14], 93.8%; in [15] it was 102%. The values for the growth in test [16], in test [17] and in test [18] were 72.8%, 110% and 95%, respectively.
Turning to `Brc1ccsc1Br`, the growth in test [1] is 101%; in [2] it was 114%; in test [3], 113%; in [4], 109%; in [5], 112%; in [6], 99.6%. For the same compound, the growth in test [7] is 141%; in [19] it was 102%; in [8], 108%; in test [9], 107%; in test [10] it was 103%; in test [11], 122%. Besides, the growth is 106% in test [12]; 107% in test [13]; 94.8% in test [14]; 103% in test [15]; 129% in test [17]; 116% in test [18].

For the origin of these results see PubChem BioAssay (NCI).
